# In PubChem BioAssay (NCATS):
# Where “and” joins values, the source holds several entries; their conditions need not be identical. Identical values can stand only once. Records with an inconclusive call do not appear. Values without a mark were called inactive. Calls of active or inactive are those of the source. Calls follow the shape of the dose curve; as a rule, active = well fitted inhibition curve with a large enough effect; inconclusive = small, poorly fitted or top-dose-only effect; inactive = flat fitted curve, though single readings scatter.
# Experiment: qHTS for differential inhibitors of proliferation of Plasmodium falciparum line Dd2 (AID 1882); also: nearly all actives have a fitted effect of over 65% in size
# Conditions: Potency: Plasmodium falciparum Dd2 proliferation inhibition; series mostly up to 28.7 µM; activity change, negative = inhibition: at the top concentration
# Description: NIH Molecular Libraries Probe Production Network [MLPCN]
# NIH National Institute of Allergy and Infectious Diseases [NIAID]
# NIH Chemical Genomics Center [NCGC]
# Assay Provider: Xinzhuan Su, NIAID
# Plasmodium falciparum is a virulent malarial parasite that kills 1-2 million people worldwide each year. Transmitted by mosquitoes, the sporozoite form of the parasite enters the blood stream to infect hepatocytes, where they become merozoites that infect red blood cells (erythrocytes). Within erythrocytes, merozoites begin a […] cycle of growth and division, after which the parasite is released to infect new red blood cells. Gametocytes, which form within erythrocytes as well, circulate in the bloodstream and are ingested by the mosquito, thereby completing the life cycle. To profile malarial isolates for differential chemical responses and to identify inhibitors of malarial growth, an assay that measures P. falciparum growth and replication within erythrocytes was employed. This assay uses a DNA binding fluorescent dye (SYBR Green) to detect parasite DNA following cell lysis. Because mature erythrocytes lack DNA, only Plasmodium-derived DNA is detected. The P. falciparum line Dd2, derived from a malarial isolate from […], was used.
# NCGC Assay Protocol Summary:
# The SYBR Green viability assay was adapted from a method described previously (Plouffe et al., 2008). For screening 3 ul culture medium was dispensed into 1536 well black clear bottom plates (Aurora Biotechnologies) using a Multidrop Combi (Thermo Fisher Scientific Inc.), 23 nL compounds in DMSO were added by a pin tool (Kalypsys), and 5 ul of erythrocytes infected with P. falciparum line Dd2 (0.3% parasitemia, 2.5% hematocrit final concentration) were added. The plates were incubated at 37 C in a humidified incubator in 5% CO2 for 72 h, and 2 ul lysis buffer (20 mM Tris HCl, 10 mM EDTA, […]% saponin, 1.6% triton X, 10X SYBR Green I supplied as 10,000X […] by Invitrogen) was added to each well. The plates were mixed for 25 sec with gentle shaking and incubated overnight at room temperature in the dark. The following morning, fluorescence intensity at 485(14) nm excitation and 535(25) nm emission wavelengths was measured on an EnVision (Perkin Elmer) plate reader. Plate reads were normalized relative to the control inhibitor (0.29 uM artemisinin) and vehicle (DMSO) wells present on each plate and then corrected by an algorithm using vehicle-only control plates at the beginning and end of the compound plate stack.
# Plouffe D, Brinker A, McNamara C, Henson K, Kato N, Kuhen K, Nagle A, Adrian F, Matzen JT, Anderson P, Nam TG, Gray NS, Chatterjee A, Janes J, Yan SF, Trager R, Caldwell JS, Schultz PG, Zhou Y, Winzeler EA. […] Proc Natl Acad Sci U S A. 2008, 105(26), pp 9059-64.
# Potency is read from the fitted curve at half-maximal effect.
SMILES,"activity change, negative = inhibition [%]",Potency
CSc1nc(N)c2ncn([C@@H]3O[C@H](COP(=O)(O)OP(=O)(O)O)[C@H](O)[C@H]3O)c2n1,-0.563,
COC(=O)c1c(-c2cc(OC)c(OC)c(OC)c2)c2ccc(OCc3ccccn3)cc2c(=O)n1-c1ccc(N)cc1,,2 µM (active)
NCC1OC(O[C@@H]2[C@H](O)[C@@H](OC3C(O)C(N)CC(N)C3OC3OC(CO)C(O)C(O)C3N)O[C@@H]2CO)C(N)C(O)C1O (stereo not given in full),0.156,
COc1ccc(CCNC[C@@H](O)c2ccc(O)cc2)cc1OC,-1.4,
CC(C)(C)[C@]1(O)CCN2CC3c4ccccc4CCc4cccc(c43)[C@@H]2C1 (stereo not given in full),,7.08 µM (active) and 14.1 µM (active)
O=C(Cc1ccc(Cl)c(Cl)c1)OCCN1CCCC1,4.79,
CCCC(=O)NCCc1c2n(c3ccc(OC)cc13)Cc1ccccc1-2,-23.6,
C[C@H]1CC2[C@@H]3CCC4=CC(=O)C=C[C@]4(C)[C@@]3(Cl)[C@@H](O)C[C@]2(C)[C@@]1(O)C(=O)CO (stereo not given in full),-7.72,
CN=C(N)NCCCC(N)C(=O)O (stereo not given),7.75,
NC(=NCCC[C@H](N)C(=O)O)NO,-1.05,
Cc1cn([C@H]2C[C@@H](N=[N+]=[N-])[C@@H](CO)O2)c(=O)[nH]c1=O,3.38,
NCCNC(=O)c1ccc(Cl)cc1,0.805,
C[C@H](Cc1ccccc1)Nc1ncnc2c1ncn2[C@@H]1O[C@H](CO)[C@H](O)[C@H]1O,-21.4,
OC[C@H]1O[C@@H](n2cnc3c(NCCc4ccccc4)ncnc32)[C@H](O)[C@H]1O,-0.0962,
CN(CCOc1ccc(C[C@H](Nc2ccccc2C(=O)c2ccccc2)C(=O)O)cc1)c1ccccn1,-23.9,
CNC(=O)[C@H]1O[C@@H](n2cnc3c(NCc4cccc(I)c4)ncnc32)[C@H](O)[C@H]1O,-25.5,
CNC(=O)[C@H]1O[C@@H](n2cnc3c(NCc4ccc(N)cc4)ncnc32)[C@H](O)[C@H]1O,-0.546,
C[C@H]1CC2[C@@H]3CCC4=CC(=O)C=C[C@]4(C)[C@@]3(F)[C@@H](O)C[C@]2(C)[C@@]1(O)C(=O)CO (stereo not given in full),0.0758,
OC[C@H]1O[C@@H](n2cnc3c(NC4CCCC4)ncnc32)[C@H](O)[C@H]1O,-19.1,
Nc1nc2c(nc(Br)n2C2O[C@H]3COP(=O)(O)O[C@@H]3C2O)c(=O)[nH]1 (stereo not given in full),,7.94 µM (active)

SMILES,"activity change, negative = inhibition [%]",Potency
C[C@]12CCC(=O)C=C1CC[C@@H]1C2[C@@H](O)C[C@@]2(C)[C@H]1CC[C@]2(O)C(=O)CO (stereo not given in full),-14.6,
CN1C2CCC1CC(NC(=O)c1nn(C)c3ccccc13)C2 (stereo not given),-1.42,
CN1C2CC(OC(=O)C(CO)c3ccccc3)CC1C1OC12 (stereo not given),-14.5,
CCSC(N)=Nc1ccc(C(F)(F)F)cc1,-0.636,
CC(N)=NCCCC(N)C(=O)O (stereo not given),3.58,
N[C@H](Cc1ccc(O)c(O)c1)C(=O)O,-1.85,
N=C1Sc2ccccc2C2=NCCCN12,1.13,
Nc1ncnc2c1ncn2[C@@H]1O[C@H](C(=O)NC2CC2)[C@H](O)[C@H]1O,-4.64,
CC(O)[C@@H](O)[C@H]1CNc2nc(N)[nH]c(=O)c2N1 (stereo not given in full),2.94,
N=C(N)SCCc1cccc(CCSC(=N)N)c1,,7.08 µM (active)
CCCNC[C@H](O)COc1ccccc1C(=O)CCc1ccccc1,,1.12 µM (active)
COc1cc(=O)n(C)c2c(OCC(O)C(C)(C)O)cccc12 (stereo not given),-15.1,
COc1ccc2c(c1)c(CC(=O)O)c(C)n2Cc1ccc(F)cc1,-15.9,
CN1CCc2cc(Cl)c(O)cc2C(c2ccccc2)C1 (stereo not given),,8.91 µM (active)
COc1c2c(nc3ccccc13)OC(C(C)(O)CO)C2 (stereo not given),3.12,
CC(=O)NCCc1ccc(O)c(O)c1,-19.5,
CC(=O)[C@@]1(O)CC[C@H]2C3CCC4=CC(=O)CC[C@]4(C)C3CC[C@@]21C (stereo not given in full),-19.8,
CSc1nc(N)c2ncn([C@@H]3O[C@H](COP(=O)(O)OP(=O)(O)OP(=O)(O)O)[C@H](O)[C@H]3O)c2n1,-2.52,
CC(C)C1NC(=O)[C@H](CCCCN)NC(=O)[C@@H](Cc2c[nH]c3ccccc23)NC(=O)[C@H](Cc2ccc(O)cc2)NC(=O)[C@H](C)N(C)C(=O)[C@H](Cc2ccccc2)NC1=O (stereo not given in full),-1.99,
OC[C@H]1O[C@@H](n2cnc3c(N[C@H]4CC5CCC4C5)ncnc32)[C@H](O)[C@@H]1O (stereo not given in full),0.462,
